The target in this experiment is T1, Aspartate--tRNA(Asp/Asn) ligase (Mycobacterium tuberculosis (strain ATCC 25618 / H37Rv)) (UniProt P9WFW3).
T1 sequence (whole entry): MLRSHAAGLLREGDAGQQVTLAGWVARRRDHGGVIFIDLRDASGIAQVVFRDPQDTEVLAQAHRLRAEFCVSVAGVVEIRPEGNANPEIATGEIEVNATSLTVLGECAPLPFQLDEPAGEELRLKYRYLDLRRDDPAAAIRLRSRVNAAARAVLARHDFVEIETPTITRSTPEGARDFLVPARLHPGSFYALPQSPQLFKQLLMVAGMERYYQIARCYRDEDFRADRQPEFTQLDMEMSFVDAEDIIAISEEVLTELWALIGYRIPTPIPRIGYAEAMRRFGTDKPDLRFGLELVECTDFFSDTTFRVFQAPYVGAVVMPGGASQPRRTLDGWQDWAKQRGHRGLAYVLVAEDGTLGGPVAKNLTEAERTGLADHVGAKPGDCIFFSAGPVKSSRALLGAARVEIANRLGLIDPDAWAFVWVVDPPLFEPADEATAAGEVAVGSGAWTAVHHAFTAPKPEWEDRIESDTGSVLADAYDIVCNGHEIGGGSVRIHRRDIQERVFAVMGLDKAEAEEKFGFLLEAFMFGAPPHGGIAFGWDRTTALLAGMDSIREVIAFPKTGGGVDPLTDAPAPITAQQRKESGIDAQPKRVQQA
Nature of the experiment: Assay for Asp RNA synthetase-1 from Mycobacterium tuberculosis. It is filed as functional. On the set-up: scale not given: in the data most compounds retested in dose-response had high values. The following applies: 30 µM.
Consider `Cc1nnc(N2CC[C@H](OCC3CC3)[C@@H](Cc3ccccc3)C2)s1`, for which the Percent Effect was 9.93%. On to `CC(=O)N1CCN(CC2CCOc3ccccc3C2)CC1` (centres undefined), for which the Percent Effect came out at 1.75%. For `CN(C)C(=O)NC1COC2(CCN(Cc3nccn3C)CC2)C1` (centres undefined) the value was 2.7%; for `Cc1cc(NC(=O)CN2CCc3nn(C)c(=O)cc3C2)on1`, 11.6%. Regarding `O=C(CCC1CCCC1)NCCn1nc(C2CCNC2)c2nccnc21` (centres undefined), the Percent Effect turned out to be 1.74%.

Turning to `Cc1cnn(CCNCc2csc(-c3ccc4c(c3)OCO4)n2)c1`, the Percent Effect is 1.41%.

In the case of `CNC(=O)N1CC[C@H]2N(C)CC[C@@]2(C(=O)Nc2ccccc2)CC1`, the Percent Effect was -8.12%. Turning to `O=C(NC1(c2cccc(F)c2)CCOCC1)c1ccccn1`, the Percent Effect is -1.19%. For `Cc1nc(COC[C@@H]2CCC[C@@]23CNCCO3)cs1` the value was 19.4%. For `CN1CCc2nc(C3CCN(C(=O)CCC4CCCC4)CC3)ncc2C1` the value was 2.63%; for `Cc1n[nH]c(=O)c2c(NC(=O)CN3CCC(O)CC3)oc(C)c12`, 1.28%; for `CC(c1nc(C2CC2)no1)N1CCN(Cc2cccc(C#N)c2)CC1` (centres undefined), -3.08%.

As for `CC(C)n1[nH]c(=O)c2c1NC(=O)CC2c1cccc(OC(F)F)c1` (centres undefined), the Percent Effect stood at 0.474%. As for `CC(C)c1nn(C)c(Cl)c1CNCc1ccc2c(c1)OCCO2`, the Percent Effect came out at 5.79%. The value for `CCCn1ccc2ccc(NC(=O)N(C)CCOC)cc21` was -4.94%. For `CC(C)(C)n1ncc2c1NC(=O)CC2c1ccsc1` (centres undefined) the value was 2.57%. Regarding `CC(=O)Nc1cccc(OCCNC(=O)N(C)Cc2ccco2)c1`, the Percent Effect is -1.02%. On to `CCCc1n[nH]c(C2CN(C(=O)CCCn3cccn3)CCO2)n1` (centres undefined), for which the Percent Effect is -0.947%. The value for `CS(=O)(=O)N1CCC2(CC1)CC(CC(=O)N1CCCC1)c1ccccc12` (centres undefined) was 5.87%.

With `CC(=O)N1CCC2(CC1)CC(Oc1ccccc1)CO2` (centres undefined), the Percent Effect was -1.48%. Regarding `c1ccc2c(N3CCCC3Cn3cccn3)ncnc2c1` (centres undefined), the Percent Effect came to 0%. Turning to `Cc1ccc(S(=O)(=O)NC(=O)c2cccc(OCC(N)=O)c2)s1`, the Percent Effect was 2.86%. Regarding `CCCC(C)C(=O)NCc1cn2cc(Br)ccc2n1` (centres undefined), the Percent Effect was determined as 1.41%. For the compound `COCCCNC(=O)CN(C)C(=O)c1cc(C)ccc1N(C)C(C)C`, the Percent Effect came to 1.84%. For the compound `CC(=O)N1CCN(Cn2nc(-c3ccc(F)cc3)oc2=O)CC1`, the Percent Effect came to 0.698%. For `O=c1ccc(-c2cccs2)nn1CN1CCCCCC1` the value was -1.83%; for `Cn1ccnc1CN1CCN(Cc2ccccc2C#N)CC1`, 1.91%.

In the case of `Cn1cc(C(=O)N2CCCC(n3cccn3)C2)c2ccccc21` (centres undefined), the Percent Effect is -0.132%.

Turning to `CCO[C@@H]1CO[C@@]2(CCCN(S(=O)(=O)c3cccnc3)C2)C1`, the Percent Effect worked out at 9.04%.

Turning to `CCc1nc(CN2CCN(C(=O)CCc3ccccc3)CC2)cs1`, the Percent Effect is -4.18%. Regarding `CN1CC(=O)N(c2cnn(C)c2)CC12CCN(C(=O)c1ccsc1)C2` (centres undefined), the Percent Effect was 0.595%. In the case of `COCCN1CCc2cc(C(=O)N(C)C)c(NCC3CC3)nc2CC1`, the Percent Effect came out at 0.183%. As to `Cn1ccnc1COc1ccc(CO)cc1`, the Percent Effect was found to be 1.33%. For `CC(C)CCN1CC2(CCCN(C(=O)c3cscn3)C2)CCC1=O` (centres undefined) the value was 8.2%; for `CCOCCC(=O)Nc1cccc(Oc2ccccn2)c1`, 5.81%. For `Cc1cnc(NC(=O)c2ccc(-n3ncc(C#N)c3N)cc2)s1` the value was 0%; for `COc1cccc(C2CCCN2Cc2nc3c(cnn3C)c(=O)[nH]2)c1` (centres undefined), -4.03%. On to `Cc1cccc(C2(C(=O)NCCCn3cccn3)CC2)c1`, for which the Percent Effect was -9.29%. Take `Cc1nc2ccccc2nc1CN1CCCC1c1c(C)nn(C)c1C` (centres undefined): the Percent Effect is -5.6%.

Values taken from ChEMBL document CHEMBL3988442, “University of Dundee, Small-Polar-MMV Screening Library” (2021).
